Data on 19 molecules can be found in ChEMBL document CHEMBL4513142, “CO-ADD screening of Indiana University - Purdue University Indianapolis (USA) compounds”.

Where “and” joins values, the source holds several entries; their conditions need not be identical. Identical values can stand only once. Entries with a potency or affinity are not part of this list.

What is called Inhibition is the relative decrease from the control value, in per cent.

One assay has as its system Klebsiella pneumoniae. Particulars: Concentration 32 ug.mL-1, ASSAY_TEST Inhibition of Bacterial Growth, detection method Absorption (OD600), MEDIA CAMHB, plate type 384well, NBS, CORNING #3640, time 18 hr.
The next assay relates to Candida albicans. Particulars: 32 ug/mL.
A further assay concerns Cryptococcus neoformans. Conditions: Concentration 32 ug.mL-1, ASSAY_TEST Inhibition of Fungal Growth, detection method Resazurin, Absorption (OD600-OD570), plate type 384well, NBS, CORNING #3640.

For the molecule `NC(Cc1ccccc1F)C(=O)O.O=C(O)C(F)(F)F` (stereo unspecified), the Inhibition with Klebsiella pneumoniae (32 ug/mL) was -4.61% and -3.52%; with Candida albicans it was 2.11% and 3.25%; with Cryptococcus neoformans (32 ug/mL), -7.08% and 0.99%.

With `NC(=O)[C@@H]1CCCN1C(=O)c1ccccn1`, the Inhibition in the assay on Klebsiella pneumoniae (32 ug/mL) was 13.57% and 8.38%; in the assay on Candida albicans it was 8.62% and 7.92%; in the assay on Cryptococcus neoformans (32 ug/mL), -5.72% and -3.53%.

Regarding `NC(Cc1cccc(F)c1)C(=O)O.O=C(O)C(F)(F)F` (stereo unspecified), the Inhibition with Klebsiella pneumoniae (32 ug/mL) is 0.53% and 0.81%; with Candida albicans, 1.58% and 1.27%; in the assay with Cryptococcus neoformans (32 ug/mL), -7.68% and -3.4%.

On to `[C-]#[N+]c1ccc(C(=O)NC(Cc2ccc(C(F)(F)F)cc2)C(=O)NCCC)cc1` (stereo unspecified), for which the Inhibition in the assay with Klebsiella pneumoniae is 13.54%; in the assay with Candida albicans, 5.79%; in the assay with Cryptococcus neoformans, -3.04%.

On to `CCCNC(=O)C(Cc1ccc(F)cc1)NC(=O)c1ccccc1` (stereo unspecified), for which the Inhibition was 12.41% in the assay with Klebsiella pneumoniae, 2.54% in the assay on Candida albicans and -4.63% in the assay on Cryptococcus neoformans.

Take `CC(C)C[C@H](NC(=O)c1ccc(Cl)cc1Cl)C(N)=O`: the Inhibition was 14.05% and -7.39% in the assay with Klebsiella pneumoniae (32 ug/mL); 4.49% and 5.39% in the assay on Candida albicans; -13.33% and -10.52% with Cryptococcus neoformans (32 ug/mL).

On to `CCCNC(=O)C(Cc1ccccc1)NC(=O)Cc1ccccc1` (stereo unspecified), for which the Inhibition in the assay with Klebsiella pneumoniae is 14.33%; in the assay with Candida albicans, 5.66%; with Cryptococcus neoformans, -5.77%.

Take `CCCNC(=O)C(Cc1ccccc1)NC(=O)c1ccc(F)cc1` (stereo unspecified): the Inhibition with Klebsiella pneumoniae is 15.24%; in the assay with Candida albicans it was 2.91%; with Cryptococcus neoformans, -7.35%.

Take `NC(Cc1ccc(F)cc1)C(=O)O.O=C(O)C(F)(F)F` (stereo unspecified): the Inhibition with Klebsiella pneumoniae (32 ug/mL) is 1.77% and -4.38%; with Candida albicans, 1.28% and -0.06%; in the assay on Cryptococcus neoformans (32 ug/mL), 6.08% and -8.37%.

As for `NC(Cc1ccccc1I)C(=O)O.O=C(O)C(F)(F)F` (stereo unspecified), the Inhibition in the assay with Klebsiella pneumoniae (32 ug/mL) is 3.96% and 4.88%; in the assay on Candida albicans, 4.55% and 4.79%; in the assay on Cryptococcus neoformans (32 ug/mL) it was -7.57% and -7.31%.

Turning to `NC(=O)[C@H](Cc1ccccc1)NC(=O)c1c(F)c(F)c(F)c(F)c1F`, the Inhibition in the assay with Klebsiella pneumoniae (32 ug/mL) is 8.47% and 11.14%; with Candida albicans, 3.95% and 8.52%; in the assay on Cryptococcus neoformans (32 ug/mL), -9.93% and -7.63%.

As for `[C-]#[N+]c1ccc(C(=O)NC(CC#C)C(=O)NCCC)cc1` (stereo unspecified), the Inhibition is 15.5% with Klebsiella pneumoniae, 4.37% in the assay with Candida albicans and -8.61% in the assay with Cryptococcus neoformans.

Regarding `CCCNC(=O)C(Cc1ccccc1C)NC(=O)c1ccc(C(F)(F)F)cc1` (stereo unspecified), the Inhibition is 12.54% in the assay with Klebsiella pneumoniae, 0.78% in the assay with Candida albicans and -3.03% in the assay on Cryptococcus neoformans.

For `CC(C)[C@H](NC(=O)c1cccc(C(F)(F)F)c1)C(=O)O`, the Inhibition in the assay on Klebsiella pneumoniae (32 ug/mL) is -0.42% and 3.74%; in the assay with Candida albicans, 7.7% and 10.5%; in the assay with Cryptococcus neoformans (32 ug/mL) it was -6.26% and -6.2%.

As for `NC(=O)[C@H](Cc1ccccc1)NC(=O)c1cccnc1`, the Inhibition with Klebsiella pneumoniae (32 ug/mL) is 15.19% and 20.47%; with Candida albicans, 6.63% and 4.08%; with Cryptococcus neoformans (32 ug/mL), -3.63% and -8.29%.

With `C[C@H](NC(=O)c1ccccc1Cl)C(=O)O`, the Inhibition in the assay with Klebsiella pneumoniae (32 ug/mL) was -1.23% and -3.38%; with Candida albicans, 4.87% and 8.5%; in the assay on Cryptococcus neoformans (32 ug/mL), -5.22% and -11.03%.

`O=C(N[C@@H](Cc1ccccc1)C(=O)O)C1CCCCC1`: the Inhibition was 1.14% and 5.62% in the assay with Klebsiella pneumoniae (32 ug/mL); -13.27% and -11.08% in the assay on Cryptococcus neoformans (32 ug/mL).

As for `[C-]#[N+]c1ccc(C(=O)NC(CC=C)C(=O)NCCC)cc1` (stereo unspecified), the results for the Inhibition in the assay on Klebsiella pneumoniae, in the assay on Candida albicans and with Cryptococcus neoformans were 4.31%, 3.05% and -8.98%, respectively.

In the case of `COc1cc(C(=O)N[C@@H](CC(C)C)C(=O)O)ccc1O`, the Inhibition with Klebsiella pneumoniae (32 ug/mL) is 1.29% and 3.72%; in the assay on Candida albicans, 4.13% and 6.65%; in the assay with Cryptococcus neoformans (32 ug/mL), -7.3% and -10.82%.
